In PubChem BioAssay one finds composite z-score and z-score data, which are given here for five compounds.

The structures appear in SMILES notation. Activity calls are given as the source filed them. Unless noted, no rule for the calls is given here.

A short description of assay [1]: compounds binding Alexa647 anti-His antibody – biochemical, small-molecule microarray, 635 nm fluorescence, artefact control for SMM control protein annotation, primary screen (AID 1128).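 Also: score merges feature fluorescence with signal-to-noise for each printed compound spot.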 As to conditions: higher = more signal.
For assay [2], the system named is Human papillomavirus type 1a E7 protein (residues 1-88). The assay can be described thus: HPV1a E7 small-molecule binders, primary screen, biochemical, small-molecule microarray, residues 1-88, 635 nm (AID 1129). The conditions noted are these: small-molecule microarray binding, fluorescence 635 nm; higher = more signal.
The target in assay [3] is Focal adhesion kinase 1 (Homo sapiens) (UniProt Q05397). The assay can be described thus: PTK2 protein binding on printed compound slides – biochemical, small-molecule microarray, 635/667 nm fluorescence, BSA, DTT, primary screen (AID 1130).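 Also: composite of spot emission at 667 nm and signal to noise over triplicate slides.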 The conditions noted are these: 635 nm fluorescence, higher = more signal.
Chain of Focal adhesion kinase 1 (Homo sapiens) (Q05397 whole entry, looked up): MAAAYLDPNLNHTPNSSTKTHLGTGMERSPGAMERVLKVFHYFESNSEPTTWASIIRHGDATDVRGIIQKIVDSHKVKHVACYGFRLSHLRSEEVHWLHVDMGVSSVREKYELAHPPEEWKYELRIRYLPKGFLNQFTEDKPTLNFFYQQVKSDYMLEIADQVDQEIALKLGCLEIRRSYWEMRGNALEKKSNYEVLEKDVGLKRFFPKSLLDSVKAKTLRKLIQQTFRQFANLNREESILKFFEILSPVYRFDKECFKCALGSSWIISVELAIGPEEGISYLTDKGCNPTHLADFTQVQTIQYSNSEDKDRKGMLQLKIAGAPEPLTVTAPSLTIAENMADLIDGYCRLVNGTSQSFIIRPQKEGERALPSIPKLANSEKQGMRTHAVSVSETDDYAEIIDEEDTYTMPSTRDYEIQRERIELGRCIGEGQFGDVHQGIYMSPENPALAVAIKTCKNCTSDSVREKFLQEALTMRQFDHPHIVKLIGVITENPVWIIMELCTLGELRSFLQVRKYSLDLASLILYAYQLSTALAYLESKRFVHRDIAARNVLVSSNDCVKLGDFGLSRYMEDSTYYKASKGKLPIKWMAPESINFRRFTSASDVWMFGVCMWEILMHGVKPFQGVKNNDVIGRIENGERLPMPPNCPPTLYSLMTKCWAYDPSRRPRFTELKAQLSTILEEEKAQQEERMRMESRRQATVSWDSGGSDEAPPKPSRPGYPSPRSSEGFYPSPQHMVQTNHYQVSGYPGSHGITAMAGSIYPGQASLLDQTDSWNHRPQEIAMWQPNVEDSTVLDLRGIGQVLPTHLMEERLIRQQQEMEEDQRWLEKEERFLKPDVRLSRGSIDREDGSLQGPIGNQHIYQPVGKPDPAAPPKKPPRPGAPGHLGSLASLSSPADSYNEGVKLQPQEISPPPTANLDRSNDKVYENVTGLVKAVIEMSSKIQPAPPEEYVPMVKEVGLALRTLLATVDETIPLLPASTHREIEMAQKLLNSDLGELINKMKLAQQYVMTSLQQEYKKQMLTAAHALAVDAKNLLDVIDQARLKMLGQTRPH
The subject of assay [4] is Fibrinogen (Alexa647-labelled). Put plainly: Alexa647-fibrinogen binding to printed small molecules – biochemical, small-molecule microarray, 635/667 nm fluorescence, artefact control for SMM control-protein annotation, profiling panel (AID 1131).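 Also: z-score merges 667 nm fluorescence with per-spot signal-to-noise over triplicate slides.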 As to conditions: fibrinogen-A647 binding fluorescence, higher = more signal.
Assay [5] concerns the target Follistatin (Homo sapiens) (UniProt P19883). Put plainly: FST protein binding to printed compounds – biochemical, small-molecule microarray, 635/667 nm fluorescence, primary screen (AID 1132). As to conditions: 635 nm fluorescence, higher = more signal.
For assay [6], the target named is Fibroblast growth factor 2 (Homo sapiens) (UniProt P09038). The assay can be described thus: basic fibroblast growth factor binding to printed compounds – biochemical, small-molecule microarray, 635/667 nm fluorescence, primary screen (AID 1133). The conditions noted are these: FGF2, fluorescence 635/667, higher = more signal.
Chain of Fibroblast growth factor 2 (Homo sapiens) (P09038 whole entry, looked up): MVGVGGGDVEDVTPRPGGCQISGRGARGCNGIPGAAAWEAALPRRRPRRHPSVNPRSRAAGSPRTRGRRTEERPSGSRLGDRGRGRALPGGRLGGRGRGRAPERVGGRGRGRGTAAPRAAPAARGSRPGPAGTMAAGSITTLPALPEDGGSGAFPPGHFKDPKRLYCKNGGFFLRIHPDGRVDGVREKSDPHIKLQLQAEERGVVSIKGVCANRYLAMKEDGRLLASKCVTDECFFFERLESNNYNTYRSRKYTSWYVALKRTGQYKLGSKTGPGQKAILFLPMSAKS
A short description of assay [7]: JC-1 mitochondrial potential readout, lung cancer cells – cell-based, A549, JC-1 fluorescence, basal, 24 h, 100 nL, profiling panel (AID 1138).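 Also: A549 lung adenocarcinoma cells under basal conditions with no added stimulus; test concentration not given here.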 As to conditions: higher = more signal.
A further assay concerns Lefty1. Put plainly: Lefty1 protein binding to printed compounds – biochemical, small-molecule microarray, 635/667 nm fluorescence, primary screen (AID 1139). The conditions noted are these: fluorescence 635/667, higher = more signal.
Assay [8] deals with wheat germ agglutinin (Triticum aestivum), Alexa647-labelled. The assay can be described thus: Alexa647-WGA lectin binding to printed small molecules – biochemical, small-molecule microarray, 635/667 nm fluorescence, artefact control for SMM control-protein annotation, profiling panel (AID 1140).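 Also: score merges 667 nm feature emission with signal to noise over triplicate slides.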 As to conditions: WGA-A647 binding, 635 nm fluorescence, higher = more signal.
The target in assay [9] is Luciferin 4-monooxygenase (Photinus pyralis) (UniProt P08659). The assay can be described thus: inhibition of purified Photinus pyralis luciferase – biochemical, luminescence, purified enzyme, 2006 set, primary screen (AID 1141).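 Also: cell-free assay with purified firefly luciferase at 100 ng per well in PBS; test concentration not given here.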 As to conditions: purified firefly luciferase, SteadyGlo luminescence, 30 min; higher = more signal, called active from +8 up or from −8 down.
Chain of Luciferin 4-monooxygenase (Photinus pyralis) (P08659 whole entry, looked up): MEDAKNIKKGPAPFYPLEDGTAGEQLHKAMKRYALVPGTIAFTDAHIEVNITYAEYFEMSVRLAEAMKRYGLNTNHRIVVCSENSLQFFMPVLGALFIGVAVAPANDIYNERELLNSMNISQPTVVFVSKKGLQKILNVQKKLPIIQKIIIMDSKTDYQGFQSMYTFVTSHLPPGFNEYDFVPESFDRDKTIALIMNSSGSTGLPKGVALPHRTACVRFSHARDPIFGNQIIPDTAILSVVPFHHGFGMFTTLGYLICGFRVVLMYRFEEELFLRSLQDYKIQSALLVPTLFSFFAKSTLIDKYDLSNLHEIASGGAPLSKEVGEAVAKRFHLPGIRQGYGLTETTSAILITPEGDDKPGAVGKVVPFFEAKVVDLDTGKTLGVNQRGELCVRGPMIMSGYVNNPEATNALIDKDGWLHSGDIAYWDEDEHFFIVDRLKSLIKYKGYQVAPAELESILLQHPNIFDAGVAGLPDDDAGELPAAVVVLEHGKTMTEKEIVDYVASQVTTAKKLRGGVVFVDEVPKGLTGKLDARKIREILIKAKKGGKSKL
Assay [10] deals with Wnt5a (protein binding on small-molecule microarray). Put plainly: small molecules binding Wnt5a protein – biophysical, small-molecule microarray, 635/667 nm fluorescence, primary screen (AID 1142).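 Also: fluorescence read at 667 nm with signal to noise per printed feature.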 As to conditions: 635 nm fluorescence, higher = more signal.
The nature of assay [11]: ATP-based viability of Huh7 replicon cells – cell-based, CellTiter-Glo luminescence, basal, 48 h, cytotoxicity control for HCV replication inhibitor project, primary screen (AID 1143).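 Also: Huh7 hepatoma cells carrying a hepatitis C replication reporter with no stimulus; test concentration not given here.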 The conditions noted are these: higher = more signal, called active from +8 up or from −8 down.
A short description of assay [12]: Pseudomonas biofilm growth suppression – PAO1 strain, BacTiter-Glo luminescence, LB-PBS, primary screen (AID 1144). As to conditions: P. aeruginosa PAO1 biofilm, 12 h, higher = more signal.
Assay [13] in a line: basal CRE-LacZ reporter activity in PC12 – cell-based, unstimulated, primary screen (AID 1145). The conditions noted are these: no forskolin, luminescence, 4.5 h, higher = more signal, called active from +8 up or from −8 down.
A short description of assay [14]: forskolin-driven CRE-LacZ activity in PC12 – cell-based, CRE-LacZ reporter, forskolin-stimulated, primary screen (AID 1146).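 Also: PC12 cells with 6xCRE LacZ reporter stimulated by forskolin 10 µM; beta-galactosidase reporter signal reflecting CREB driven transcription.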 The conditions noted are these: luminescence, 4.5 h, higher = more signal, called active from +8 up or from −8 down.
Assay [15] concerns the target Streptavidin (Streptomyces avidinii) (UniProt P22629). Put plainly: compounds binding control protein streptavidin – biophysical, small-molecule microarray, 635/667 nm fluorescence, artefact control for SMM compound annotation, primary screen (AID 1147).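 Also: signal reflects streptavidin binding to arrayed compounds as a control protein.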 The conditions noted are these: higher = more signal.
Assay [16] in a line: probe aInhba binding on compound microarray – biochemical, small-molecule microarray, 635/667 nm fluorescence, primary screen (AID 1148).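 Also: score merges 667nm spot fluorescence with signal-to-noise for antibody binding to printed compounds.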 The conditions noted are these: higher = more signal.
The target in assay [17] is Torsin-1A (Homo sapiens) (UniProt O14656). Put plainly: TOR1A wild-type binding on microarray – cell lysate, small-molecule microarray, lysate, 635/667 nm, primary screen (AID 1149). The conditions noted are these: COS7 hTOR1A-WT lysate, 635 nm fluorescence, higher = more signal.
Chain of Torsin-1A (Homo sapiens) (O14656 whole entry, looked up): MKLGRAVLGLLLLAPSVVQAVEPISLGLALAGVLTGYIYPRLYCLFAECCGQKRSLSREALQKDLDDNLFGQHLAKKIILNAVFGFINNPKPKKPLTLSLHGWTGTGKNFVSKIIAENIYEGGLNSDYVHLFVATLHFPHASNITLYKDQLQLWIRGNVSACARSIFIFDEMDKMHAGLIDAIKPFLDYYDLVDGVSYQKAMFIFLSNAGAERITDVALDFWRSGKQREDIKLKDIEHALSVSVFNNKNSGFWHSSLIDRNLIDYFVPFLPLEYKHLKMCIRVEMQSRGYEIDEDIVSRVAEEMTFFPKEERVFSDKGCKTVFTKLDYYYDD
Assay [18] shares this target. The assay can be described thus: torsin A mutant lysate binding on microarrays – cell lysate, small-molecule microarray, COS7 lysate, 635/667 nm fluorescence, primary screen (AID 1150).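 Also: score pools 667 nm emission and signal to noise measuring lysate protein binding.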 The conditions noted are these: COS7 hTOR1A mutant lysate, 635 nm fluorescence, higher = more signal.
Assay [19] concerns Sonic hedgehog protein (Shh). Put plainly: Sonic hedgehog microarray binding compounds – biochemical, small-molecule microarray, 635/667 nm fluorescence, primary screen (AID 1151).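 Also: Shh protein binding to compounds spotted on small-molecule microarray slides; score combines spot fluorescence intensity with signal-to-noise across triplicate slides.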 The conditions noted are these: 635 nm fluorescence, higher = more signal.

Chain of Follistatin (Homo sapiens) (P19883 whole entry, looked up): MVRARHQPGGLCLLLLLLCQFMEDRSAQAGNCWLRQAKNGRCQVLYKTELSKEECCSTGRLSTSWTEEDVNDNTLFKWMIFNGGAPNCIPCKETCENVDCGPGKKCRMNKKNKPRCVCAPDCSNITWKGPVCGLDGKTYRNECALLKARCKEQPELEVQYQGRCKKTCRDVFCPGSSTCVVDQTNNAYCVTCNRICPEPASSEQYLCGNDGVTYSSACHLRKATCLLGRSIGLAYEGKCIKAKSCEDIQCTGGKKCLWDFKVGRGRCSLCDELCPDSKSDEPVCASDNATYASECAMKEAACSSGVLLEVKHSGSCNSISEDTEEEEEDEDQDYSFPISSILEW
Chain of Streptavidin (Streptomyces avidinii) (P22629 whole entry, looked up): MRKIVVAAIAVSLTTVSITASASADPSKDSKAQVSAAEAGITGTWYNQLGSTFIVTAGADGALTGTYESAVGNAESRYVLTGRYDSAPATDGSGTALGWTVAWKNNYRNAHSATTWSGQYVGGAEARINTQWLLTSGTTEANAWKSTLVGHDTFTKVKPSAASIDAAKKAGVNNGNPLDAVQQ

On to `COC(=O)[C@@]1(Cc2ccc(OC)cc2)[C@H]2c3cc(C(=O)N4CCCC4)n(Cc4cccc5ccccc45)c3C[C@H]2CN1C(=O)c1ccccc1`, for which the composite z-score in [1] is 1.57; in assay [2], 1.2; in [3], 0.164; in assay [4] it was 0.704; in assay [5] it was 0.36; in assay [6], -0.247. Further, the composite z-score with Lefty1 was -0.245; in assay [8], 0.396; in [10], 0.43; in assay [15], 0.688; in assay [16], 0.447; with Torsin-1A (Homo sapiens) [17], -0.25. Also, the composite z-score with Torsin-1A (Homo sapiens) [18] is 0.338; in [19], -0.338. For the same compound, the z-score in [7] was 1.07; in assay [9], 1.31 (inactive); in assay [11] it was -2.8 (inactive); in assay [12] it was 1.14 (inactive); in assay [13] it was 0.0041 (inactive); in assay [14], 0.259 (inactive).

With `N#Cc1ccc(NN2C(C(O)c3ccc(F)cc3)C=CC3C(=O)N(c4ccccc4)C(=O)C32)cc1` (stereo not given), the composite z-score in [1] stood at 1.57; in assay [2], 0.57; in assay [3] it was 0.171; in assay [4], 0.797; in [5], 0.0089; in [6], 0.866. In addition, the composite z-score in the assay on Lefty1 is -0.577; in assay [8], 0.94; in assay [10] it was 0.0035; in assay [15] it was 0.945; in assay [16], -0.0791; with Torsin-1A (Homo sapiens) [17], 0.0271. Further, the composite z-score was -0.0504 with Torsin-1A (Homo sapiens) [18] and -0.304 in [19]. Moreover, the z-score in [7] is 0.324; in assay [9], 0.646 (inactive); in assay [11], 0.632 (inactive); in [12] it was -0.377 (inactive); in assay [13] it was 0.629 (inactive); in assay [14], 0.521 (inactive).

On to `O=C1OCCC/C=C\[C@H]2OC34C=CCN(CCN5CCOCC5)C(=O)[C@H]3N(CCCCCCO)C(=O)[C@@H]4C12` (stereo not given in full), for which the composite z-score was 3.45 in [1]; 0.167 in assay [2]; -0.447 in [3]; -0.613 in [4]; -0.318 in assay [5]; -0.25 in assay [6]. Also, the composite z-score in the assay on Lefty1 is 0.337; in assay [8], 0.33; in [10] it was -0.089; in assay [15] it was -0.215; in [16] it was -0.0791; with Torsin-1A (Homo sapiens) [17] it was 0.944. Besides, the composite z-score was -0.404 with Torsin-1A (Homo sapiens) [18] and 0.837 in [19]. The z-score in assay [7] is 1.13; in [9], -1.05 (inactive); in assay [11], -0.129 (inactive); in assay [12] it was -1.18 (inactive); in [13] it was 0.325 (inactive); in assay [14] it was -0.0772 (inactive).

As to `[N-]=[N+]=Nc1ccccc1[C@H]1OC(c2ccc(OCCCO)cc2)=N[C@@]1(Cc1ccccc1)C(=O)N1CCCCC1`, the composite z-score is 1.55 in assay [1]; 1.2 in assay [2]; 0.724 in assay [3]; 0.963 in [4]; 1.45 in [5]; 1.67 in [6]. In addition, the composite z-score worked out at 0.0229 in the assay with Lefty1; 0.945 in [8]; 1.57 in [10]; 1.16 in assay [15]; 0.395 in assay [16]; 0.728 with Torsin-1A (Homo sapiens) [17]. For the same compound, the composite z-score in the assay with Torsin-1A (Homo sapiens) [18] turned out to be 0.373; in [19], 0.021. The z-score was -1.43 in [7]; -6.62 (inactive) in assay [9]; -3.95 (inactive) in assay [11]; -0.21 (inactive) in [12]; 0.722 (inactive) in assay [13]; -0.585 (inactive) in [14].

`COCCOC(=O)N1C(=O)[C@@]2(c3cc(C#Cc4ccc(OC)cc4)ccc31)[C@H](C(=O)Nc1nc3ccccc3s1)[C@H]1C(=O)O[C@H](c3ccccc3)[C@H](c3ccccc3)N1[C@@H]2c1ccc(O)cc1`: the composite z-score in assay [1] is -0.0507; in assay [2], 1.13; in assay [3], 0.0931; in assay [4], 0.965; in assay [5], 1.29; in assay [6] it was 1.09. Also, the composite z-score is 1.18 with Lefty1; 0.927 in assay [8]; 0.472 in [10]; 0.768 in assay [15]; 0.266 in assay [16]; 0.198 with Torsin-1A (Homo sapiens) [17]. In addition, the composite z-score with Torsin-1A (Homo sapiens) [18] came to 0.811; in [19], 1.91. Also, the z-score is -2.26 in assay [7]; -0.0504 (inactive) in [9]; -3.43 (inactive) in assay [11]; -1.8 (inactive) in assay [12]; -1.83 (inactive) in [13]; 0.673 (inactive) in assay [14].
